# The campaign covered roughly 1,200 compounds. About 360 (30%) were called active. Not all results are given here. Potency and affinity values are given separately. A number with no mark means an inactive call. The rule behind the calls is not given here.
# Experiment: antibacterial activity by ATP level – BacTiter-Glo luminescence, cherry-picked samples, counter-screen, dose response (AID 504843);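 note: growth measured after 8 h incubation at 30 °C; 0% = median of sample compound wells and -100% = antibiotic control wells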
# Conditions: bacterial growth; series mostly up to 15 µM; activity change, negative = inhibition: at the top concentration
row,Compound,"activity change, negative = inhibition"
1,O=C(Nc1cc(F)ccc1F)C1CCCN(c2ncnc3c2nc2n3CCCCC2)C1 (stereo unspecified),-3.11%
2,CCN(CC)S(=O)(=O)c1ccc(NC(=O)Cc2cccs2)cc1,-7.71%
3,Oc1ccc(/C=N/Nc2ccccc2)cc1,8.18%
4,COc1ccc(-c2cc(C(F)(F)F)c3c(n2)sc2c(O)cc(=O)[nH]c23)c(OC)c1,2.95%
5,CC(C)c1cccc(C(C)C)c1OC(=O)[C@H]1OC(C(C)(C)C)=C[C@@H]1c1ccccc1,8.97%
6,COC(=O)CN1C(=O)C(O)=C(C(C)=O)C1c1ccc([N+](=O)[O-])cc1 (stereo unspecified),-2.84%
7,Cc1c(N2C(=O)c3cccc4cccc(c34)C2=O)c(=O)n(-c2ccccc2)n1C,-4.07%
8,CCCc1c(O)nc(SC2CC(=O)N(c3ccc(OC)cc3)C2=O)[nH]c1=O (stereo unspecified),7.76%
9,CC(C)CNC(=S)NC1CCCC1,14.6%
10,COc1cc(SC)ccc1C(=O)Nc1cc(C)ccn1,9.39%
11,COc1cc2cc(C(c3nnnn3Cc3ccc(F)cc3)N3CCCCCC3)c(=O)[nH]c2cc1OC (stereo unspecified),24.9%
12,O=S(=O)(NC1CCCC1)c1cc(F)ccc1F,-12.1%
13,O=C(O)C1CCCCN1S(=O)(=O)c1ccc(Cl)s1 (stereo unspecified),8.83%
14,Cc1cc(=O)oc2cc(OCC(=O)OCC(=O)N3CCc4ccccc43)ccc12,-9.69%
15,CCc1nc2nc(C)c(NS(=O)(=O)c3ccc(Cl)s3)c(=O)n2[nH]1,-0.224%
16,Cc1ccc(=O)n(-c2ccccc2)c1,13.6%
17,COc1ccc(Cl)cc1S(=O)(=O)Nc1noc2ccccc12,19.9%
18,COc1ccc(Cc2nnc(NS(=O)(=O)c3ccc(Cl)cc3)s2)cc1OC,-1.52%
19,CC(C)(CO)[C@@H](O)C(=O)NCCC(=O)O,1.6%
20,COc1cc(C(=O)NCCOC(=O)c2cccc(N(C)C)c2)cc(OC)c1OC,-6.73%
21,N#Cc1c(N)nc2c(c1-c1ccncc1)CCCCC2,-1.17%
22,CN(Cc1ccccc1)C(=O)N1CCOCC1,1.22%
23,Cc1ccccc1-n1c(SCC(=O)N2CCOCC2)nc(O)c(Cc2ccccc2)c1=O,-10.1%

row,Compound,"activity change, negative = inhibition"
1,Cc1cc(C)n2nc(SC(C)C(=O)N3CC(C)OC(C)C3)nc2n1 (stereo unspecified),1.03%
2,COc1ccc(OC)c(NC(=O)c2cccnc2)c1,-6.8%
3,CN1CCN(c2ccc(S(=O)(=O)N3CCCCC3)cc2NC(=O)c2cccc([N+](=O)[O-])c2)CC1,4.22%
4,O=C(O)c1ccc(N/N=C/c2ccc(-c3ccccc3)cc2)cc1,-0.556%
5,Cc1ccnc(NS(=O)(=O)c2ccc(NS(=O)(=O)c3ccccc3)cc2)n1,-9.57%
6,O=C(O)c1ccc(NS(=O)(=O)c2cc(C(=O)O)ccc2Br)cc1,1.32%
7,Brc1ccc(NC2=Nc3ccccc3CC2)cc1,-1.59%
8,C[C@@H]1O[C@@H](Oc2c(-c3ccc(O)c(O)c3)oc3cc(O)cc(O)c3c2=O)[C@H](O)[C@H](O)[C@H]1O,13.4%
9,C[C@H](NC(=O)c1nc[nH]c1C(=O)NCc1ccc(CNC(=O)OC(C)(C)C)cc1)c1ccccc1,-13%
10,CC(C)(C)OC(=O)[C@H](Cc1ccccc1)NC(=O)c1nc[nH]c1C(=O)NC1CCN(C(=O)OC(C)(C)C)CC1,16%
11,Cn1cc(CN2CCC(CO)(CCCc3ccccc3)CC2)c(-c2ccccc2)n1,9.02%
12,O=C(CCc1ccccc1)N1CCN(Cc2ccc(F)cc2Cl)CC1,14.4%
13,CCCn1c(N)c(C(=O)CSc2nc(C)cs2)c(=O)n(C)c1=O,23.1%
14,O=C(Nc1ccccc1OC(F)F)c1oc2ccccc2c1COc1ccccc1,-3.7%
15,O=C(O)CC(NCc1ccco1)C(=O)OCCc1ccccc1 (stereo unspecified),3.97%
16,CC(/C=N/NC(=O)c1nnn(-c2nonc2N)c1C(C)C)=C\c1ccccc1,0.692%
17,CN1CCN(CCC(=O)Nc2ccc(OCc3ccccc3)cc2)CC1,15.1%
18,CCOc1ccc(NC(C(=O)Nc2cccc(C(C)=O)c2)c2ccccc2)cc1 (stereo unspecified),-17.9%
19,CCn1c(SCC(=O)Nc2ccc(OC)cc2)nc2c1c(=O)n(C)c(=O)n2C,0.126%
20,CC(C)(C)NC(=O)NC(=O)CSc1ccc(S(=O)(=O)N2CCOCC2)cn1,11.8%
21,CN(c1ccccc1C(=O)Nc1ccc(S(=O)(=O)N2CCOCC2)cc1)S(C)(=O)=O,2.22%
22,Cc1nc(SCc2nc3ccccc3[nH]2)c2oc3ccccc3c2n1,-22.7%
23,O=c1/c(=C/c2ccc(O)c([N+](=O)[O-])c2)sc2nc3ccccc3n12,-4.54%

row,Compound,"activity change, negative = inhibition"
1,COc1ccc([N+](=O)[O-])cc1/C=N/NC(=O)Cc1ccccc1,7.51%
2,CC(SCC(=O)Nc1ccc(F)cc1)c1nc2ccccc2c(=O)[nH]1 (stereo unspecified),6.97%
3,Cc1nc2c(=O)n(-c3cccc(C(F)(F)F)c3)nc(C)c2s1,-8.93%
4,CCN1CCCC1CNCc1cccc(OC)c1OCc1ccc(F)cc1 (stereo unspecified),-0.034%
5,CCN1CCCC1CNC(=O)C(=O)NC(C)C (stereo unspecified),14.5%
6,O=C(O)c1sccc1OCc1ccccc1,9.78%
7,O=C(CCC1CCCCC1)NCCN1CCOCC1,-15%
8,CCOc1ccc(Br)cc1CNCCN1CCOCC1,-3.4%
9,COc1ccc(N=Cc2nc(-c3ccccc3)oc2OC(=O)c2ccccc2)cc1,-13.6%
10,CCNc1nc(OC)nc(Oc2ccc(=O)n(-c3ccccc3)n2)n1,-3.84%
11,Clc1ccc(-c2csc(-c3cccnc3)n2)s1,-5.66%
12,Nc1nc2ccc([N+](=O)[O-])c(N)c2s1,5.18%
13,CCSC(=O)NC12CC3CC(CC(C3)C1)C2,10.9%
14,O=C(CSc1nc2ccccc2c(=O)n1CCCN1CCOCC1)Nc1ccc2c(c1)OCO2,-1.96%
15,O=C(O)c1ccccc1-c1nc2ccccc2c(=O)n1O,-15.3%
16,CN(C(=O)COC(=O)CNC(=O)C12CC3CC(CC(C3)C1)C2)C1CCS(=O)(=O)C1 (stereo unspecified),14.9%
17,N#CC1=C2SCC(O)(c3ccccc3)N2C(=O)CC1c1ccccc1F (stereo unspecified),12.5%
18,COc1ccc(C2CC(=O)Nc3n[nH]c(-c4ccccc4)c32)cc1OC (stereo unspecified),2.24%
19,COc1cc2c(cc1OC)C(c1cccc(F)c1)CC(=O)N2 (stereo unspecified),-5.4%
20,Cc1csc(N2CCCC2c2nc3cc(C(F)(F)F)ccc3n2CCOCCO)n1 (stereo unspecified),4.33%
21,CN1C2CCC1CC(NS(=O)(=O)c1cc(Cl)c(Cl)cc1Cl)C2 (stereo unspecified),25.6%
22,CC(C)(C)c1ccc(C(=O)O)c(C(=O)c2ccc(C(=O)O)cc2)c1,-10.4%
23,CN(C)c1ccc(C(=O)n2nnc3ccccc32)cc1,-16.1%

row,Compound,"activity change, negative = inhibition"
1,Nc1nnc(-c2cn(-c3ccccc3)nc2-c2ccc(Cl)cc2)o1,11.4%
2,Cc1cccc(CNC(=O)C2CCCN(c3nn4c(=O)cc(C)nc4s3)C2)c1 (stereo unspecified),10.7%
3,COc1ccc(CNC(=O)Cn2nnc(-c3ccc(NC(=O)C4CCCCC4)cc3)n2)cc1,-14.9%
4,CCc1ccc(NS(=O)(=O)c2ccc3[nH]cc(C(=O)N4CCCCC4)c(=O)c3c2)cc1,11.8%
5,C/C(=N\NC(=O)c1cccc(O)c1)c1cccc(NC(=O)c2ccc(F)cc2)c1,-11.8%
6,CCOC(=O)CNS(=O)(=O)Cc1ccccc1,2.54%
7,CC(=O)NCC(=O)OCC(=O)c1ccc(C)cc1,-4.08%
8,CCCCCn1c(CNC(=O)c2cccs2)nc2ccccc21,0.73%
9,Cc1cccc(NC(=S)NC(C)CCc2ccccc2)c1 (stereo unspecified),8.6%
10,CCOC(=O)c1c2c3c(c(Cl)ccc3[nH]c1=O)C(=O)c1ccccc1-2,-22.5%
11,CCc1ccccc1NC(=O)CSc1nnc(-c2ccco2)n1N,13.7%
12,Cc1ccc(S(=O)(=O)Nc2ccnc(-c3cccnc3)n2)cc1,-4.2%
13,Clc1ccccc1-c1ccc2ncnc(NCc3cccnc3)c2c1,11.5%
14,Cc1ccc(/C=N/NC(=O)c2ccc(Cn3cc([N+](=O)[O-])cn3)o2)cc1,12.9%
15,CC(C)(C)OC(=O)N[C@@H](Cc1ccccc1)[C@H](O)c1ccco1,11.6%
16,CCCc1cc(=O)oc2cc(OCC(=O)N(C)C)c(Cl)cc12,0.057%
17,COc1ccc(C(CNC(=O)c2cc(SC)ccc2Cl)N(C)C)cc1 (stereo unspecified),18.1%
18,O=C(NC(=S)NNC(=O)c1ccccc1O)c1ccccc1,-3.27%
19,O=C(c1ccco1)N1CCN(C(=O)c2ccc(CS(=O)c3ccc(F)cc3)o2)CC1 (stereo unspecified),0.136%
20,CCC(=NCCc1ccc(OC)c(OC)c1)C1=C(O)CC(C)(C)CC1=O,13.4%
21,COCCNC(=O)c1c[nH]c2ccc(S(=O)(=O)N3CCc4ccccc43)cc2c1=O,9.26%
22,COc1cc(OC)cc(C(=O)NC2CC(C)(C)NC(C)(C)C2)c1,13.5%
23,CC(=O)c1cc(CN2CCCCC2)cc(OC(C)C)c1,-0.098%

row,Compound,"activity change, negative = inhibition"
1,CCc1cc2c(=O)n(C(C)C(=O)OC3CCCCC3)cnc2s1 (stereo unspecified),0.744%
2,O=C(Nc1cc(N2CCOCC2)ncn1)c1ccccc1,-16.3%
3,COc1ccccc1N1C(=NC(=O)CCc2ccccc2)SC2CS(=O)(=O)CC21 (stereo unspecified),3.8%
4,CCCn1c2c(c(=N)c3c1CCC3)CCCC2,-11.5%
5,CC(C)(C#N)NC(=O)C1CCCN1S(=O)(=O)c1ccc2ccccc2c1 (stereo unspecified),-6.47%
6,CC(=O)c1ccc(NC(=O)C2CCCN2S(=O)(=O)c2cccc3cccnc23)cc1 (stereo unspecified),-10%
7,Cc1ccc(S(=O)(=O)NC(C)(C)CSc2nnc(Nc3ccccc3)s2)cc1,-0.402%
8,O=C(CN1CCCCC1)Nc1cc(Cl)ccc1Cl,1.36%
9,Cc1ccc(NC(=O)CN2CCN(c3ccccn3)CC2)c(Cl)c1,-4.89%
10,CCC1Nc2ncnc(N3CCOCC3)c2N(Cc2ccc(Cl)cc2)C1=O (stereo unspecified),7.38%
11,O=C(Nc1cccnc1Cl)c1noc2c1CCc1ccccc1-2,-16.5%
12,CC1=C(C#N)C(c2cn(-c3ccccc3)nc2-c2cccs2)C(C#N)=C(C)N1,-12.6%
13,CC(=O)Nc1cccc(-c2csc(Nc3cc(C)ccn3)n2)c1,0.359%
14,O=C(O)c1ccc(NC2=C(N3CCOCC3)C(=O)c3ccccc3C2=O)cc1,8.16%
15,COC(=O)COc1cccc(NC(=O)c2cccc(C)c2)c1,-12.3%
16,Cc1cccc(OCC(O)Cn2c(=N)n(CCN3CCOCC3)c3ccccc32)c1 (stereo unspecified),-6.21%
17,CCCNC(=O)c1cc(C)no1,-13.7%
18,COc1ccc(/C(C)=N/NC(=O)CNC(=O)c2ccncc2)c(OC)c1,14.3%
19,CCCCc1ccc(N=N/C(C(=O)Nc2ccc(NC(C)=O)cc2OC)=C(/C)O)cc1,4.01%
